Values joined by “and” are separate entries in the source; they are usually repeats but may differ in a detail not shown here. Equal entries are not always repeated. About 3,000 (1%) of roughly 290,000 compounds were called active. No stated cut-off is given here; in the data, active means inhibition mostly above about 36% (no sharp cut-off); inactive means mostly below about 34%. What follows is part of a selection rich in actives, with near analogues and random picks from the rest.
Assay: inhibition of NOD1-driven NF-kB reporter – cell-based, luminescence, uHTS, primary screen (AID 1578);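 further: HEK-293T reporter cells stimulated with the NOD1 agonist gamma-tri-DAP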
Settings: NOD1-driven NF-kB luciferase reporter cells, at 4 µM, hits give high values

| Structure (SMILES) | inhibition |
| --- | --- |
| COc1ccc(C2(c3ccc(OC)cc3)NC(=O)N(CC(=O)Nc3ccccc3C(F)(F)F)C2=O)cc1 | -18.1% (inactive) |
| CC(C)(C)N=Cc1c(O)ccc2oc3c(c12)CCCC3 | -1.4% (inactive) |
| CCn1nc(C(=O)NCC(c2cccs2)N2CCOCC2)c2ccccc2c1=O (centres undefined) | -2.4% (inactive) |
| CC(C)(C)C(=O)COC(=O)CCc1nc2ccccc2[nH]c1=O | 2.2% (inactive) |
| CCOC(=O)c1cnn(-c2nc(SC)nc3sc4c(c23)CCCC4)c1N | -0.3% (inactive) |
| CCn1c(=O)c2cc(C(=O)NCc3cccs3)sc2c2ccccc21 | -17.9% (inactive) |
| NNC(=O)c1cccc(COc2ccc3c(c2)CCC3)c1 | 62.3% (inactive) |
| CC(=O)Nc1ccc(S(=O)(=O)N/N=C/c2cccnc2)cc1 | -27.3% (inactive) |
| S=c1[nH]c(-c2ccccc2)cn1-c1ccccc1 | -7.1% (inactive) |
| O=C(COC(=O)Cc1ccc(-c2ccccc2)cc1)NCc1ccc(F)cc1 | -4.2% (inactive) |
| O=C(O)Cn1cc(C(=O)C2CC2)c2ccccc21 | -13.5% (inactive) |
| O=Cc1c(NCCN2CCCC2)c2ccccc2[nH]c1=O | 0.2% (inactive) |
| COc1cccc(C(=O)Nc2ccc(S(=O)(=O)Nc3nccc(C)n3)cc2)c1 | -16.6% (inactive) |
| O=C(Nc1cccnc1Oc1ccc(Cl)cc1)c1cccc2ccccc12 | -9.2% (inactive) |
| COc1cccc2cc(C(=O)NC(C)C3CCCO3)c(=O)oc12 (centres undefined) | -27.3% (inactive) |
| CCCCCCN(C(=O)CCl)c1ccccc1 | -4.8% (inactive) |
| O=C(NNc1nc2c(F)cc(F)cc2s1)c1ccccc1 | -5.8% (inactive) |
| CC(NC(=O)Cn1ncc(Cl)c(Cl)c1=O)C12CC3CC(CC(C3)C1)C2 (centres undefined) | 87% (active) |
| COc1ccc(C=O)cc1Cn1ccnc1C | 62.6% (active) |
| Cc1ccc2c(c1)Oc1ccc([N+](=O)[O-])cc1C(=O)N2 | -16.6% (inactive) |
| CC(=O)c1ccc(NC(=O)c2cnn3ccccc23)cc1 | 63.1% (active) |
| O=C(c1ccco1)N1CCN(Cc2nnc(-c3cccc(Br)c3)o2)CC1 | 37.7% (inactive) |
| c1ccc2c(c1)CCN(c1ncnc3c1[nH]c1ccccc13)C2 | 81.6% (inactive) |
| CC(C)c1ccccc1OCC(=O)Nc1ccc2[nH]ncc2c1 | 47.7% (active) |
| NNC(=O)c1csc(COc2cc(Cl)cc(Cl)c2)n1 | -9.6% (inactive) |

| Structure (SMILES) | inhibition |
| --- | --- |
| CN(C)Cc1ccc(CNC(=O)COc2ccc3ccccc3c2)cc1 | -35.8% (inactive) |
| CCOC(=O)C1=C(C)N=c2s/c(=C\c3ccc(O)c([N+](=O)[O-])c3)c(=O)n2C1c1ccccc1OC (centres undefined) | 8.4% (inactive) |
| Cn1ncc2c(Nc3ccc(Cl)c(Cl)c3)ncnc21 | -5.2% (inactive) |
| Nc1c(Br)c(=O)[nH]c(=O)n1-c1ccccc1 | 6.9% (inactive) |
| Cc1ccccc1N(C(=O)c1ccccn1)C(C(=O)NCc1ccccc1)c1ccncc1 (centres undefined) | -21.2% (inactive) |
| CCOC(=O)c1ccc(NC(=O)CN2CCc3ccccc3C2)cc1 | -2.1% (inactive) |
| CCc1nc(Nc2ccc(OC)c(OC)c2)c2nnn(Cc3ccccc3Cl)c2n1 | 58.7% (active) |
| COCCn1c(C)cc(C(=O)CSc2nc3ccccc3s2)c1C | 54% (inactive) |
| NS(=O)(=O)c1cccc(NC(=O)c2cc(=O)c3ccccc3o2)c1 | -9.2% (inactive) |
| Clc1ccc(NNc2ccnc3cc(Cl)ccc23)cc1 | -35.6% (inactive) |
| Cc1cc(C)cc(-n2ncc3c2CCCC3NC(=O)C2(C(N)=O)CC2)c1 (centres undefined) | -11.6% (inactive) |
| Cc1ccc(S(=O)(=O)N2CCCN(S(=O)(=O)C3CCS(=O)(=O)C3)CC2)cc1 (centres undefined) | -14.1% (inactive) |
| COCCNC(=O)COc1ccc(Oc2ccccc2)cc1 | -26.6% (inactive) |
| Cc1cc(C)cc(OCC(=O)Nc2ccncc2)c1 | 30.1% (inactive) |
| CCOc1ccc(C(C)NC(=S)NCc2ccc(F)cc2)cc1 (centres undefined) | 8.6% (inactive) |
| O=C(Nc1ccc(S(=O)(=O)Nc2ccccc2)cc1)c1ccc(CN2CCOCC2)cc1 | 76.1% (active) |
| N#Cc1ccc(-c2nc3ccccc3nc2-c2ccccc2)cc1C#N | 1.3% (inactive) |
| CN(C1=C(NC(=O)c2ccccc2)C(=O)c2ccccc2C1=O)C1CCS(=O)(=O)C1 (centres undefined) | -26.1% (inactive) |
| O=C(CCl)Nc1cccc(Oc2cnccn2)c1 | 32.3% (active) |
| NC1=NC(=O)/C(=C/c2ccc(Br)cc2)S1 | 25% (inactive) |
| CCOC(=O)c1[nH]c(C)c(C(=O)OCC)c1C | -5.4% (inactive) |
| COc1cccc(/C=C(/C#N)c2ccc(Cl)cc2)c1OCc1cccc(C(=O)O)c1 | 14.4% (inactive) |
| COC(=O)c1ccc(NC(=O)CCN2C(=O)CSC2=O)cc1 | -44.1% (inactive) |
| Cc1ccc(Cl)cc1NC(=O)C1CCCN(S(=O)(=O)c2c(C)noc2C)C1 (centres undefined) | -22.6% (inactive) |
| CCc1cc2c(=O)[nH]c(-c3ccncc3)nc2s1 | 29.8% (inactive) |

| Structure (SMILES) | inhibition |
| --- | --- |
| CN1CCN(CCCNC(=O)Cn2nc(-c3ccccc3)ccc2=O)CC1 | -20.1% (inactive) |
| CC(=O)c1cccc(NC(=O)c2ccc3c(Cl)c4c(nc3c2)CCCC4)c1 | -3.3% (inactive) |
| CC(C)CC(C(=O)NC(C)(C)C)N(Cc1cccs1)C(=O)c1snc(C(N)=O)c1N (centres undefined) | -13.4% (inactive) |
| Cc1ccc2c(c1)c(=O)c1c3n2CCN(C(=O)CCl)C3CC1 (centres undefined) | 105% (active) |
| COc1ccc(CCCC(=O)Nc2ccc(F)cc2)cc1 | 11.5% (inactive) |
| O=C(Nc1cccc(Cl)c1)Nc1nnc(-c2ccncc2)s1 | 95.7% (active) |
| COc1cc(NC(=S)NCc2cccnc2)c(OC)cc1Cl | -26.2% (inactive) |
| COc1ccc(CN(C)C(=O)CCl)cc1 | 10% (inactive) |
| CCC1(C)Cc2ccccc2-c2nc3n(c(=O)c21)CCS3 (centres undefined) | 5.3% (inactive) |
| C=CCN(CC=C)C(=O)c1cccc(OC2CCN(S(=O)(=O)N(C)C)CC2)c1 | 8.4% (inactive) |
| O=C(CCl)Nc1cccc(-c2cnc3ccccc3n2)c1 | 104% (active) |
| Cc1cccc(COCC(CC(C)C)N2CCN(C(=O)c3ccc(C(F)(F)F)cc3)CCC2=O)c1 (centres undefined) | -5.2% (inactive) |
| COc1ccc(C(C)=O)cc1CSc1ncccn1 | -32.9% (inactive) |
| CC(CN1CCOCC1)OC(=O)c1ccc(C(C)(C)C)cc1 (centres undefined) | 68.1% (active) |
| COc1ccccc1NC(=O)Nc1ccc2c(c1)nc(C)n2C | -28.8% (inactive) |
| C/C(=N\NC(=O)C1(C)CC1(Br)Br)c1cccc(NC(=O)c2ccc(C)o2)c1 (centres undefined) | 89.8% (active) |
| Cc1ccc(S(=O)(=O)N2Cc3ccccc3CC2C(=O)Nn2cnnc2)cc1 (centres undefined) | -8.2% (inactive) |
| CCCc1nn2c(N)c(/C=C3\C=Nc4ccccc43)c(=O)nc2s1 | -56% (inactive) and -14.1% (inactive) |
| COC(=O)C1C2C=CC3(CN(c4cccc(C)c4)C(=O)C13)O2 (centres undefined) | -25.9% (inactive) |
| Cn1c(O)c(C=Nc2ccc(Br)cc2)sc1=O | 53.6% (active) |
| COc1ccccc1/C=C/CN1CC(C)OC(C)C1 (centres undefined) | -19.9% (inactive) |
| CC(=O)Nc1ccc(Nc2nc(-c3sc(NC(C)=O)nc3C)cs2)cc1 | 32.9% (inactive) |
| CCn1c2ccccc2c2nnc(SCCCn3c(=O)[nH]c4ccccc43)nc21 | -22.4% (inactive) |
| Cc1ccc(S(=O)(=O)N(C)c2ccc(OC(=O)c3ccc(=O)[nH]c3)cc2)cc1 | 5.9% (inactive) |
| CC1CCCCC1NC(=O)CSc1nnc(-c2ccccc2)n1N (centres undefined) | 11.7% (inactive) |

| Structure (SMILES) | inhibition |
| --- | --- |
| COc1ccc(N(C(C)C(=O)N/N=C/c2ccc(OC(C)C)cc2)S(C)(=O)=O)cc1 (centres undefined) | 14.7% (inactive) |
| O=C(/C=C/c1ccc(F)cc1)NC(=S)NC1CCCCC1 | 36.3% (active) |
| O=C(CSc1nc2scc(-c3ccccc3)c2c(=O)[nH]1)N1CCCCC1 | -9.2% (inactive) |
| O=C(Nc1cccc(S(=O)(=O)Nc2ccccc2F)c1)c1ccc2ccccc2n1 | 33.7% (inactive) |
| N#Cc1c(N2CCCC(O)C2)nc(N)c2c(N)nc3c(c12)CC(=O)N3C12CC3CC(CC(C3)C1)C2 (centres undefined) | 72% (active) |
| O=C(O)CN1C(=O)CSc2ccccc21 | 14.5% (inactive) |
| O=C(O)CSc1nnc(-c2ccc3c(c2)OCO3)o1 | 4.3% (inactive) |
| Cc1nn(C)cc1CNC(=O)c1ccc(Br)o1 | -3.1% (inactive) |
| CC(C)(C)c1ccc(C(=O)Nc2ccc(NC(=O)C(=O)O)cc2)o1 | -19% (inactive) |
| O=c1nc(SCc2c(F)cccc2Cl)nc(-c2ccc(Cl)cc2)[nH]1 | 9.8% (inactive) |
| CCc1nn2c(N)c(/C=C3\C=Nc4ccccc43)c(=O)nc2s1 | -37.5% (inactive) and 2.9% (inactive) |
| O=C(/C=C/c1ccc(OCCCF)cc1)Nc1ccnc(-c2ccncc2)n1 | 89.5% (active) |
| Cc1sc2ncnc(N3CCN(Cc4ccccc4)CC3)c2c1-c1ccccc1 | 43.2% (inactive) |
| CCCCC[n+]1cccc2c3ccccc3ccc21 | 33.7% (inactive) |
| CCCCNC(=O)[C@H](Cc1c[nH]c2ccccc12)NC(=O)c1ccccc1Cl | -18.4% (inactive) |
| Cc1sc2ncnc(NCC3COc4ccccc4O3)c2c1C (centres undefined) | 44.6% (inactive) |
| CC(C)c1cc(NC(=O)CCl)on1 | 41.7% (active) |
| Oc1ccccc1C=Nc1ccccc1-c1nc2ccccc2[nH]1 | -7.6% (inactive) |
| CCOCCOC(=O)Cn1cnc2scc(-c3ccc(C)cc3)c2c1=O | -15.2% (inactive) |
| C(=N\n1c2ccccc2c2ccccc21)/c1ccccc1 | 6.6% (inactive) |
| COc1ccc(N=N/C(=C\O)C(=O)c2cccs2)cc1 | 41.3% (active) |
| Cc1cc(/C=N/N2CCN(C)CC2)c(C)n1-c1ccc(Cl)cc1 | -8.4% (inactive) |
| Cc1cccc2sc(N(CCCN(C)C)C(=O)c3ccc(S(=O)(=O)N4CCc5ccccc5C4)cc3)nc12 | 13% (inactive) |
| COc1ccc(Cn2c3ccc(OC)cc3c3nc4ccccc4nc32)cc1 | -41.1% (inactive) |

Source: PubChem BioAssay AID1578 (Sanford-Burnham Center for Chemical Genomics, 2009)
